Our source for the Potency values is PubChem BioAssay (NCATS).

Where “and” joins values, the source holds several entries; their conditions need not be identical. Equal values may be shown once. Results filed as inconclusive are left out. Calls of active or inactive are those of the source. The call rests on the fitted dose curve; in most records, active means well fitted curve in the direction sought with a large enough effect; inconclusive means small, poorly fitted or top-dose-only effect, or another doubt; inactive means no such curve, though single readings can be large; an effect the other way counts as inactive or inconclusive.
Potency means the concentration at half of the fitted maximal effect.

The first assay in a line: qHTS of pediatric cancer cell lines to identify multiple opportunities for drug repurposing: Primary screen for Rh41 cells (AID 1347108). Further: nearly all actives have a fitted effect of over 70% in size. To be noted: Rh41 rhabdomyosarcoma viability, CellTiter-Glo luminescence, 48 h; series mostly up to 46 µM. In short, it runs like this: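 Phenotypic viability qHTS, 48 h compound exposure, CellTiter-Glo luminescence read-out; multi-concentration dosing so that potency and efficacy derive directly from the primary screen's curves.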
A general note: Quantitative high-throughput screening tests each substance at several concentrations.
Turning to `CC(=O)OC1(c2ccccc2)CCN(CCc2ccccc2)CC1`, the Potency was 49.5 µM (active).

Consider `CCNc1nc(Cl)nc(NCC)n1`, for which the Potency result is “inactive”.

Regarding `COc1ccc(C(=O)N2CCCC2=O)cc1`, the Potency result is “inactive”.

As for `ClCc1cccc(Cl)c1`, the Potency entry was “inactive”.

With `COP(=S)(OC)Oc1ccc(Sc2ccc(OP(=S)(OC)OC)cc2)cc1`, the Potency entry was “inactive”.

For `CCS(=O)(=O)C(C)(C)S(=O)(=O)CC`, the Potency result was “inactive”.

As to `CC1N=C(N)OC1c1ccccc1` (stereo not drawn), the Potency result was “inactive”.

Regarding `CCCCCCCCCCCC[N+](C)(C)CCOc1ccccc1`, the Potency is 16.8 µM (active).

`CC[C@H](O)C(C[C@H](C)N(C)C)(c1ccccc1)c1ccccc1`: the Potency was 44.1 µM (active).

Turning to `COP(=O)(OC)OC=C(Cl)Cl`, the Potency result is “inactive”.

Turning to `CC(Cc1ccc2c(c1)OCO2)NO` (stereo not drawn), the Potency entry was “inactive”.

As for `COCC(=O)N(c1c(C)cccc1C)C(C)C(=O)OC` (stereo not drawn), the Potency result was “inactive”.

For the molecule `CCC(OC(C)=O)C(CC(C)NC)(c1ccccc1)c1ccccc1` (stereo not drawn), the Potency is 31 µM (active).

Consider `CCN(CC)C(C)C(=O)c1ccccc1` (stereo not drawn), for which the Potency entry is “inactive”.

With `CC[n+]1c(-c2ccccc2)c2cc(N)ccc2c2ccc(N)cc21`, the Potency was 3.35 µM (active).

Consider `NC(=O)OCCCc1ccccc1`, for which the Potency result was “inactive”.

`O=C1NCN(c2ccccc2)C12CCN(CCCOc1ccc(F)cc1)CC2`: the Potency result is “inactive”.

A short description of another assay: qHTS of pediatric cancer cell lines to identify multiple opportunities for drug repurposing: Confirmatory screen for NB1643 cells (AID 1347109). Further: nearly all actives have a fitted effect of over 45% in size. As to conditions: NB1643 neuroblastoma cell viability; series mostly up to 45.9 µM. In a few lines:
(§1)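 Cells (500-1,000/well) rested 5 h, then received compounds for 48 h; metabolically active cells were measured by CellTiter-Glo luminescence. Final concentrations spanned up to 46 µM (MIPE, 11-point) or 0.59 nM-46 µM (NPC, 8-point) in primary screens, 11-point in follow-ups.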
As to `CCCCCCCCCCCC[N+](C)(C)CCOc1ccccc1`, the Potency is 11.7 µM (active).

Turning to `CC[n+]1c(-c2ccccc2)c2cc(N)ccc2c2ccc(N)cc21`, the Potency was 11.7 µM (active).

Turning to `COc1ccc2c(C(=O)c3ccc(Cl)cc3)c(C)n(CC(=O)O)c2c1`, the Potency result is “inactive”.

A short description of a further assay: qHTS of pediatric cancer cell lines to identify multiple opportunities for drug repurposing: Confirmatory screen for A673 cells (AID 1347110).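 Further: cells exposed to compound for 48 h before the viability read; nearly all actives have a fitted effect of over 65% in size.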 As to conditions: A673 Ewing sarcoma cell viability; series mostly up to 45.9 µM. In a few lines: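 Cells plated at 500-1,000/well were treated five hours later with multi-point dilutions up to 46 µM final. After two days, CellTiter-Glo was added and luminescence read.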
For `COc1ccc(C(=O)N2CCCC2=O)cc1`, the Potency result is “inactive”.

Regarding `C[C@@H]1C[C@@H]([C@H](O)CC2CC(=O)NC(=O)C2)C(=O)[C@@H](C)C1`, the Potency is 1.65 µM (active).

In the case of `CCCCCCCCCCCC[N+](C)(C)CCOc1ccccc1`, the Potency is 8.27 µM (active).

Regarding `CC[n+]1c(-c2ccccc2)c2cc(N)ccc2c2ccc(N)cc21`, the Potency is 3.29 µM (active).

Consider `COc1ccc2c(C(=O)c3ccc(Cl)cc3)c(C)n(CC(=O)O)c2c1`, for which the Potency was 7.37 µM (active).

The nature of another assay: qHTS of pediatric cancer cell lines to identify multiple opportunities for drug repurposing: Confirmatory screen for BT-12 cells (AID 1347112). Further: nearly all actives have a fitted effect of over 55% in size. As to conditions: BT-12 rhabdoid tumor cells, viability; series mostly up to 45.9 µM. In a few lines: as §1
For `C[C@@H]1C[C@@H]([C@H](O)CC2CC(=O)NC(=O)C2)C(=O)[C@@H](C)C1`, the Potency is 2.93 µM (active).

For the molecule `CC[n+]1c(-c2ccccc2)c2cc(N)ccc2c2ccc(N)cc21`, the Potency was 1.47 µM (active).

In the case of `COc1ccc2c(C(=O)c3ccc(Cl)cc3)c(C)n(CC(=O)O)c2c1`, the Potency entry is “inactive”.

Another assay is described as follows: qHTS of pediatric cancer cell lines to identify multiple opportunities for drug repurposing: Confirmatory screen for LAN-5 cells (AID 1347113). Further: nearly all actives have a fitted effect of over 65% in size. To be noted: LAN-5 neuroblastoma cell viability; series mostly up to 45.9 µM. In short, it runs like this:
as §1
Consider `C[C@@H]1C[C@@H]([C@H](O)CC2CC(=O)NC(=O)C2)C(=O)[C@@H](C)C1`, for which the Potency was 928 nM (active) and 2.61 µM (active).

For `CCCCCCCCCCCC[N+](C)(C)CCOc1ccccc1`, the Potency was 14.7 µM (active).

For the molecule `CC[n+]1c(-c2ccccc2)c2cc(N)ccc2c2ccc(N)cc21`, the Potency is 0.928 µM (active).

Regarding `COc1ccc2c(C(=O)c3ccc(Cl)cc3)c(C)n(CC(=O)O)c2c1`, the Potency result is “inactive”.

A short description of the next assay: qHTS of pediatric cancer cell lines to identify multiple opportunities for drug repurposing: Confirmatory screen for DAOY cells (AID 1347114). Further: nearly all actives have a fitted effect of over 65% in size. To be noted: DAOY medulloblastoma cells viability, cytotoxicity qHTS; series mostly up to 45.9 µM. In a few lines: (§2)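 Viability measured as metabolically active cells via CellTiter-Glo luminescence following 48 hours of compound exposure, 11-point dilutions in confirmatory testing. 500-1,000 cells/well plated 5 hours before dosing; controls were DMSO and 2.3 µM bortezomib.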
With `COc1ccc(C(=O)N2CCCC2=O)cc1`, the Potency result was “inactive”.

For `C[C@@H]1C[C@@H]([C@H](O)CC2CC(=O)NC(=O)C2)C(=O)[C@@H](C)C1`, the Potency entry is “inactive”.

In the case of `CCCCCCCCCCCC[N+](C)(C)CCOc1ccccc1`, the Potency is 18.5 µM (active).

For the molecule `CC[n+]1c(-c2ccccc2)c2cc(N)ccc2c2ccc(N)cc21`, the Potency was 13.1 µM (active).

Regarding `COc1ccc2c(C(=O)c3ccc(Cl)cc3)c(C)n(CC(=O)O)c2c1`, the Potency result is “inactive”.

A further assay can be described thus: qHTS of pediatric cancer cell lines to identify multiple opportunities for drug repurposing: Confirmatory screen for SJ-GBM2 cells (AID 1347116). Further: nearly all actives have a fitted effect of over 60% in size. As to conditions: SJ-GBM2 glioblastoma cells, viability; series mostly up to 45.9 µM. In a few lines: as §2
In the case of `C[C@@H]1C[C@@H]([C@H](O)CC2CC(=O)NC(=O)C2)C(=O)[C@@H](C)C1`, the Potency is 2.33 µM (active).

Take `CC[n+]1c(-c2ccccc2)c2cc(N)ccc2c2ccc(N)cc21`: the Potency is 3.69 µM (active).

For `COc1ccc2c(C(=O)c3ccc(Cl)cc3)c(C)n(CC(=O)O)c2c1`, the Potency entry is “inactive”.

The next assay in a line: qHTS of pediatric cancer cell lines to identify multiple opportunities for drug repurposing: Confirmatory screen for BT-37 cells (AID 1347117). Further: nearly all actives have a fitted effect of over 55% in size. As to conditions: BT-37 pediatric cancer cells, viability; series mostly up to 45.9 µM. In short, it runs like this:
as §1
As to `C[C@@H]1C[C@@H]([C@H](O)CC2CC(=O)NC(=O)C2)C(=O)[C@@H](C)C1`, the Potency was 1.04 µM (active) and 1.17 µM (active).

For `CCCCCCCCCCCC[N+](C)(C)CCOc1ccccc1`, the Potency was 20.8 µM (active).

As for `CC[n+]1c(-c2ccccc2)c2cc(N)ccc2c2ccc(N)cc21`, the Potency is 1.04 µM (active).

As to `COc1ccc2c(C(=O)c3ccc(Cl)cc3)c(C)n(CC(=O)O)c2c1`, the Potency result is “inactive”.

Another assay can be described thus: qHTS of pediatric cancer cell lines to identify multiple opportunities for drug repurposing: Confirmatory screen for TC32 cells (AID 1347118).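 Further: cells exposed to compound for 48 h before the read; nearly all actives have a fitted effect of over 65% in size.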 To be noted: TC32 Ewing sarcoma cells viability qHTS; series mostly up to 45.9 µM. In short, it runs like this: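 Luminescent CellTiter-Glo read-out of metabolically active TC32 cells after 48 h compound exposure. Primary: MIPE 11-point, 0.78 nM–46 µM; NPC 8-point, 0.59 nM–46 µM. Confirmatory: 11-point dilutions.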
Take `COc1ccc(C(=O)N2CCCC2=O)cc1`: the Potency is 14.7 µM (active).

`C[C@@H]1C[C@@H]([C@H](O)CC2CC(=O)NC(=O)C2)C(=O)[C@@H](C)C1`: the Potency was 465 nM (active) and 522 nM (active).

Turning to `CCCCCCCCCCCC[N+](C)(C)CCOc1ccccc1`, the Potency was 7.37 µM (active).

Consider `CC[n+]1c(-c2ccccc2)c2cc(N)ccc2c2ccc(N)cc21`, for which the Potency was 1.17 µM (active).

For the molecule `COc1ccc2c(C(=O)c3ccc(Cl)cc3)c(C)n(CC(=O)O)c2c1`, the Potency was 16.5 µM (active).

Another assay is described as follows: qHTS of pediatric cancer cell lines to identify multiple opportunities for drug repurposing: Confirmatory screen for MG 63 (6-TG R) cells (AID 1347119). Further: nearly all actives have a fitted effect of over 55% in size. As to conditions: MG-63 (6-TG resistant) osteosarcoma viability; series mostly up to 45.9 µM. In a few lines:
as §1
Turning to `COc1ccc(C(=O)N2CCCC2=O)cc1`, the Potency is 29.3 µM (active).

`CCCCCCCCCCCC[N+](C)(C)CCOc1ccccc1`: the Potency was 20.8 µM (active).

As to `CC[n+]1c(-c2ccccc2)c2cc(N)ccc2c2ccc(N)cc21`, the Potency was 5.85 µM (active).

With `COc1ccc2c(C(=O)c3ccc(Cl)cc3)c(C)n(CC(=O)O)c2c1`, the Potency result is “inactive”.
